From PubChem BioAssay AID652104 (National Center for Advancing Translational Sciences (NCATS), 2013)
About 7,200 (1.8%) of roughly 410,000 compounds were called active. Where a call stands in place of a potency, no number is given. Not shown: some 7% with an inconclusive outcome. This is one part of a sample in which actives are shown more often than they occur. Unmarked numbers belong to inactive results. Calls come from the whole dose curve; as a rule, active = well fitted activation curve with a large enough effect; inconclusive = small, poorly fitted or top-dose-only effect, or another doubt; inactive = no such curve, though single readings can be large or run the other way.
Potency is the fitted concentration of half-maximal effect.

Assay: qHTS of TDP-43 Inhibitors; note: nearly all actives have a fitted effect of over 50% in size
Conditions: TDP-43 expressing yeast growth rescue, BacTiter-Glo, 24 h; series mostly up to 46.1 µM
Method in brief: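 Yeast cells expressing TDP-43 under galactose induction are exposed to compounds for 24 hr at 30 deg C. BacTiter-Glo luminescence measures growth, so protective compounds score as activators.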
In the case of `CCc1cccc(CC)c1NC(=O)Cn1c(=O)c(-c2cc(C)ccc2NC(C)=O)nc2ccccc21`, the Potency is reported as “inactive”.
With `Cc1ccc(CN2CCC(CNC(=O)c3cnn(-c4ccccc4Cl)c3C3CCN(C(=O)OC(C)(C)C)CC3)CC2)cc1` the Potency was “inactive”.
For `Cc1nc(Cl)cc(N/N=C/c2ccccc2)n1`, the Potency was 7.94 µM (active).
For `NNC(=O)c1ccc(COCC(F)(F)C(F)F)cc1`, the Potency was “inactive”.
With `CCC(=O)Nc1ccc2nc(SCC(=O)N3CCc4ccccc43)sc2c1` the Potency was “inactive”.
In the case of `Cc1ccccc1-n1c(=O)c2ccccc2n(Cc2ccc(F)cc2)c1=O`, the Potency is reported as “inactive”.
With `COc1ccc(C(=O)NC2(C(F)(F)F)NC(=O)N(CCCc3ccccc3)C2=O)c(OC)c1OC` (stereo unspecified) the Potency was 20 µM (active).
For `Cn1c(=O)c2c(nc(SCC(=O)Nc3ccc(F)cc3)n2Cc2ccc(Cl)cc2)n(C)c1=O`, the Potency was “inactive”.
With `Cc1cc2c(cc3c(SCc4nc(-c5ccccc5)oc4C)nnc(C)n32)o1` the Potency was 17.8 µM (active).
With `CCOC(=O)c1c(SCC(=O)Nc2cccc(C)c2C)nc(=O)[nH]c1C` the Potency was “inactive”.
Work on `Cc1[nH]c2ccccc2c1-c1ccc(Cl)nn1` yielded a growth rescue (activation) of -8.17% [at 9.22 µM].
For `Cc1ccc(Nc2c(-c3ccc(C)s3)nc3ccccn23)cc1`, the Potency was “inactive”.
With `CCOC(=O)C1CCCN(C(=O)c2ccc(-n3ccc4ccccc43)s2)C1` (stereo unspecified) the Potency was “inactive”.
For `COc1ccc(N)cc1NC(=O)CN1CCOCC1`, the Potency was “inactive”.
For `CCCC(=O)Nc1ccc2oc(-c3ccc(O)c(Br)c3)nc2c1`, the Potency was “inactive”.
With `Cc1ccc(C(=O)Oc2ccc(C(=S)N3CCOCC3)cc2)cc1` the Potency was “inactive”.
For `Cc1ccc(-c2ccc(CN3C(C)C(=O)N(Cc4cn(CCC5OCCCO5)nn4)CCS3(=O)=O)cc2)cc1` (stereo unspecified), the Potency was “inactive”.
With `CCC(C)[C@H]1COCCS(=O)(=O)N1Cc1ccc(C)cc1` (stereo partly specified) the Potency was “inactive”.
For `CC(C)Oc1cc(F)ccc1-c1cc(C(=O)Nc2ccc(F)cc2)[nH]n1`, the Potency was “inactive”.
In the case of `Cc1ccc(-c2nnc(SCc3ccccc3C)o2)cc1`, the Potency is reported as “inactive”.
`COc1ccc(C2CC(=O)Nc3c2c(=O)nc2c(C)cccn32)cc1OC` (stereo unspecified) showed a growth rescue (activation) of 25.6% [at 9.22 µM].
For `O=C(NCc1ccc(Cl)cc1)c1cc2c(nc3sccn32)s1`, the Potency was “inactive”.
For `COc1ccc(-c2nc(SCC(=O)N3CCCCC3C)n[nH]2)cc1` (stereo unspecified), the Potency was “inactive”.
In the case of `Cc1ccc(C)c(Cn2c(C)c(CNCc3ccc(F)cc3)c(C(=O)O)c2C)c1`, the Potency is reported as “inactive”.
In the case of `COc1ccc(-c2nn(CC(=O)NC3CCCC3)c3c2cnc2ccc(F)cc23)cc1`, the Potency is reported as “inactive”.
For `NC(=O)Nc1ccc(C(=O)OCC(=O)NC2CCCc3ccccc32)cc1` (stereo unspecified), the Potency was “inactive”.
In the case of `Cc1cccc(C)c1NC(=O)CNC(=O)c1c(C)nn(-c2ccccc2)c1C`, the Potency is reported as “inactive”.
In the case of `CCOc1ccc(NC(=O)C(CC(C)C)N2Cc3ccccc3C2=O)cc1` (stereo unspecified), the Potency is reported as “inactive”.
In the case of `CCOC(=O)c1ccc(NC(=O)Cn2c(=O)cc(C)c3c(C)nn(-c4cccc(F)c4)c32)cc1`, the Potency is reported as “inactive”.
For `CCc1nc(Nc2ccc3nccnc3c2)c2oc3ccccc3c2n1`, the Potency was “inactive”.
With `Cc1cccc(Cn2c(CN3CCC(C(=O)NCc4ccccc4Cl)CC3)cc3ccccc32)c1` the Potency was “inactive”.
In the case of `O=C(Nc1ccccc1N1CCCCC1)c1cccc(F)c1`, the Potency is reported as 12.6 µM (active).
For `CCN(c1ncnc2c1cnn2-c1ccc(C)cc1)C1CCCCC1`, the Potency was “inactive”.
In the case of `Cc1cccc(NC(=O)c2cc3c(C)nn(-c4ccccc4)c3s2)c1`, the Potency is reported as 35.5 µM (active).
For `CNC(=O)c1csc(Cc2c(Cl)sc3ccc(Cl)cc23)n1`, the Potency was 20 µM (active).
In the case of `O=C(CSc1oc(-c2ccccc2)nc1S(=O)(=O)c1ccc(Br)cc1)NC1CCCCC1`, the Potency is reported as “inactive”.
With `CC1CC(=O)Nc2ccccc2N1S(=O)(=O)c1cccs1` (stereo unspecified) the Potency was “inactive”.
In the case of `COc1cn(CC(=O)Nc2cccc(C)c2C)c(CN2CCCCC2)cc1=O`, the Potency is reported as “inactive”.
In the case of `CC1C(=O)N(Cc2cn(Cc3ccco3)nn2)CCS(=O)(=O)N1Cc1ccc(-c2cccc(CO)c2)cc1` (stereo unspecified), the Potency is reported as “inactive”.
In the case of `CC(C)(C)C1CCc2c(sc(NC(=O)c3ccccc3F)c2C(=O)N2CCCCC2)C1` (stereo unspecified), the Potency is reported as “inactive”.
For `CCOc1ccc(-n2c(C)nc3c(cnn3-c3ccc(C)cc3)c2=O)cc1`, the Potency was “inactive”.
In the case of `CSCc1cc(N(C)C)nc(SCc2ccc(Cl)cc2Cl)n1`, the Potency is reported as “inactive”.
Work on `Cc1ccccc1-c1nc(SCC(=O)N(C)c2ccccc2)c2c(=O)n(C)c(=O)n(C)c2n1` yielded a growth rescue (activation) of 0% [at 9.22 µM].
In the case of `COc1cccc(C(=O)NC(=O)Nc2ccc(-c3cc(C(F)(F)F)nn3-c3ccccc3)cc2)c1`, the Potency is reported as “inactive”.
With `Cc1ccn2c(Nc3ccc4c(c3)OCCO4)c(-c3ccc(C)s3)nc2c1` the Potency was “inactive”.
With `COc1ccc(NC(=O)NC(C)c2c(-n3cccc3)sc(C)c2C)cc1OC` (stereo unspecified) the Potency was “inactive”.
With `O=[N+]([O-])c1ccc2c(c1)Nc1nc3ccccc3nc1N2` the Potency was 22.4 µM (active).
In the case of `COc1ccccc1Nc1c2c(nc3ccc(NC(=O)/C=C/c4cc(OC)c(OC)c(OC)c4)cc13)CCCC2`, the Potency is reported as “inactive”.
With `CCCCN1CC(c2nc3ccccc3n2CCCCOc2ccc(C)cc2C)CC1=O` (stereo unspecified) the Potency was “inactive”.
For `CCn1c(CSCc2c(Cl)cccc2Cl)n[nH]c1=S`, the Potency was 11.2 µM (active).
With `N#C/C(=C\c1ccccc1F)c1nc2ccccc2c(=O)[nH]1` the Potency was “inactive”.
With `CC(C)c1ccc(NS(=O)(=O)c2cn(C)c(=O)n(C)c2=O)cc1` the Potency was 20 µM (active).
In the case of `COCCNC(=O)c1ccc(S(=O)(=O)c2ccc(Cl)cc2)c(NC(C)=O)c1`, the Potency is reported as “inactive”.
With `COc1ccc(CNC(=O)CCc2c(C)nn(-c3ccc(N4CCCC4)nn3)c2C)cc1` the Potency was “inactive”.
In the case of `O=[N+]([O-])c1ccc(CN2CC(N3CCC(c4ccccc4)CC3)CS2(=O)=O)cc1` (stereo unspecified), the Potency is reported as 25.1 µM (active).
For `Cc1ccccc1CNC(=O)CSc1nnc(C)c2c(C)n(-c3ccccc3)nc12`, the Potency was “inactive”.
For `Cc1cccc(CNC(=O)c2sc(=O)n(Cc3ccccc3C)c2C)c1`, the Potency was “inactive”.
In the case of `O=C(OCC(=O)N1CCOCC1)c1ccc2ccccc2c1`, the Potency is reported as “inactive”.
With `CCOC(=O)c1sc(NC(=O)/C=C/c2ccc(C(C)C)cc2)c(C(=O)OCC)c1C` the Potency was “inactive”.
In the case of `CCOc1ccc(-n2c(SCC(=O)NCc3ccccc3)nc3n[nH]c(C)c3c2=N)cc1`, the Potency is reported as “inactive”.
With `COc1ccc(Nc2nc(NCc3ccco3)nc(N/N=C/c3ccccc3Cl)n2)cc1` the Potency was 17.8 µM (active).
For `COc1ccc2c(c1)c(N1CCCC1=O)c(C(=O)Nc1ccccc1C(F)(F)F)n2C`, the Potency was “inactive”.
With `COc1cccc(NC(=O)CN(C)C(=O)c2cc(Cl)nc3ccccc23)c1` the Potency was “inactive”.
With `COc1ccc(-c2cc3c(c4c2ccn4C)C2CCC3C2)cn1` (stereo unspecified) the Potency was 20 µM (active).
With `COc1cccc(CNC(=O)C2CCN(S(=O)(=O)c3ccc4c(ccn4C)c3)CC2)c1` the Potency was “inactive”.
With `CCOC(=O)c1ccc(N2C(=O)CC(N3CCN(C(=O)c4ccccc4)CC3)C2=O)cc1` (stereo unspecified) the Potency was “inactive”.
With `CCOc1cc(C2C(C(=O)Nc3ccc(OC)cc3)=C(C)Nc3nc(SC)nn32)ccc1O` (stereo unspecified) the Potency was “inactive”.
With `COc1ccc(OC)c(CCNC(=O)CCCn2c(=O)c3cccn3c3cccnc32)c1` the Potency was “inactive”.
In the case of `CCN1CCc2nc3sc(C(=O)Nc4ccccc4OC(F)(F)F)c(N)c3cc2C1`, the Potency is reported as “inactive”.
In the case of `CCCn1nc(C(=O)OCc2nc(N)nc(Nc3ccccc3C)n2)c2ccccc2c1=O`, the Potency is reported as “inactive”.
With `Cc1ccc(C)c(N2CCN(c3ccc4cc(S(=O)(=O)N5CCC(C)CC5)ccc4n3)CC2)c1` the Potency was “inactive”.
For `N#Cc1ccccc1Cn1cnc2nc3c(cc2c1=O)CCCC3`, the Potency was “inactive”.
In the case of `CCN(CC)S(=O)(=O)c1nnc(NC(=O)COc2ccccc2Cl)s1`, the Potency is reported as “inactive”.
`CC(C)CC(=O)NC(=S)NNC(=O)c1cccc([N+](=O)[O-])c1` gave a growth rescue (activation) of -4.92% [at 9.22 µM].
For `CC(C)c1ccc(NS(=O)(=O)c2ccc3[nH]cc(C(=O)NC4CCCC4)c(=O)c3c2)cc1`, the Potency was “inactive”.
With `COc1ccc(C2(Nc3cccc(F)c3)C(=O)c3ccccc3C2=O)cc1` the Potency was “inactive”.
In the case of `Cc1ccc(Cl)cc1NC(=O)CCC(=O)N1CC(C)Sc2ccccc21` (stereo unspecified), the Potency is reported as 25.1 µM (active).
With `O=C(CSC1=NCCS1)Nc1nc(-c2ccccc2)cs1` the Potency was 22.4 µM (active).
With `COc1ccc(CN2CCCC(CNC(=O)c3ccc(F)cc3)C2)cc1OC` (stereo unspecified) the growth rescue (activation) was -11.7% [at 0.397 µM].
For `NC(=O)c1sc2nc3c(c(-c4ccccc4)c2c1N)CCC3`, the Potency was 28.2 µM (active).
With `O=c1cc(Cn2nnc(-c3ccc(Cl)cc3)n2)nc2sccn12` the Potency was 11.2 µM (active).
With `COc1ccc(C(=O)NC(=S)NNC(=O)CCc2ccccc2)cc1` the Potency was 17.8 µM (active).
For `CCN(Cc1ccccc1)S(=O)(=O)c1ccc2c(c1)CCCN2C(C)=O`, the Potency was “inactive”.
With `O=C(COC(=O)c1cccc(Cl)c1Cl)NC1CCCCCC1` the Potency was “inactive”.
With `Cc1cccc(C)c1NC(=O)C(Cl)C(=O)c1ccccc1` (stereo unspecified) the Potency was 3.98 µM (active).
In the case of `Cc1ccccc1C(=O)O`, the Potency is reported as “inactive”.
In the case of `CN1CCN(C2(CNC(=O)COc3ccc(C(C)(C)C)cc3)CCCCC2)CC1`, the Potency is reported as “inactive”.
For `Cc1cccc(CC(=O)Nc2cccc(-c3cn4cccnc4n3)c2)c1`, the Potency was “inactive”.
For `Cc1ccc(S(=O)(=O)N2CCN(C(=O)Cc3sc(C)nc3-c3ccc(F)cc3)CC2)c(C)c1`, the Potency was 35.5 µM (active).
For `COc1ccc(CNc2nc(-c3ccc(Cl)cc3)nn2S(=O)(=O)c2ccc(C)cc2)cc1`, the Potency was “inactive”.
For `Nc1cccc(-c2cc(-c3ccccc3)nc(-c3cccc(N)c3)n2)c1`, the Potency was 14.1 µM (active).
For `CCn1nnnc1SCC(=O)c1ccc(C)cc1C`, the Potency was “inactive”.
In the case of `COc1ccc(-c2nc(S(=O)(=O)c3ccccc3)c(N3CCCCC3)o2)cc1`, the Potency is reported as “inactive”.
For `COc1ccccc1N1CCN(C(=O)CSc2ncnc3c2cnn3-c2ccc(C)c(C)c2)CC1`, the Potency was “inactive”.
With `O=C(COC(=O)c1ccc(Oc2ccccc2)cc1)Nc1nnc(-c2ccccc2)o1` the Potency was 22.4 µM (active).
For `COc1ccc(OCCCn2c(C3CC(=O)N(c4ccc(F)cc4)C3)nc3ccccc32)cc1` (stereo unspecified), the Potency was “inactive”.
In the case of `Cc1cccc(CSc2nc3ccncc3n2Cc2ccc(C(=O)O)cc2)c1`, the Potency is reported as “inactive”.
In the case of `CC1CCCCN1CC(=O)N1CCCc2c1c(=O)oc1ccc(OCc3ccccc3)cc21` (stereo unspecified), the Potency is reported as “inactive”.
In the case of `O=C(Nc1cccc(NC(=O)c2ccco2)c1)c1cnccn1`, the Potency is reported as 12.6 µM (active).
With `Cc1ccc(Nc2c(-c3ccc(Cl)cc3)nc3sccn23)c(C)c1` the Potency was 25.1 µM (active).
For `COc1ccc2c(c1)CCC/C2=N\OC(=O)c1ccccc1F`, the Potency was 11.2 µM (active).
